High-throughput results (PubChem BioAssay)
HP1b binding inh – HP1-beta chromodomain-methylated histone interaction inhibition | Potency, µM (titrated, usually from 114 µM), usual class: inhibitors | AlphaScreen HP1-beta / biotin-H3K9me3 peptide binding | AID 540317 | 390,000 compounds, 0.56% hits; further: nearly all actives have a fitted effect of over 70% in size
Target sequence (P83916 whole entry, looked up): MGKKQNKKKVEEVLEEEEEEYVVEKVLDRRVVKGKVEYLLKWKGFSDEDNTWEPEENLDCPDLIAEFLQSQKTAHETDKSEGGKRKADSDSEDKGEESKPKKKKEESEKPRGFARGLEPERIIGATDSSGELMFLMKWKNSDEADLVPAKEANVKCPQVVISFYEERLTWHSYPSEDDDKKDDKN
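HP1-beta protein (50 nM final) preincubated 30 min at room temperature with biotinylated H3(1-18)K9me3 peptide (50 nM) in PBS pH 7.4, 0.01% Tween-20, then compound added for 30 min. AlphaScreen streptavidin donor/nickel chelate acceptor beads (10 ug/mL final), 30 min dark, luminescence read.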
JMJD2A Tudor inh – blocks the human JMJD2A Tudor domain | O75164 | AlphaScreen JMJD2A-Tudor / H3K4me3 peptide binding | Potency, µM (highest dose often 114 µM), most hits filed as inhibitors | 390,000 compounds, 4.4% hits; further: nearly all actives have a fitted effect of over 50% in size
BAZ2B block – BAZ2B (human) inhibition. Potency, µM (highest dose often 114 µM), usual class: inhibitors. AlphaScreen BAZ2B-H3K14Ac peptide displacement. AID 504333. Q9UIF8. 360,000 compounds, 4.4% hits; further: nearly all actives have a fitted effect of over 60% in size
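Inhibition is scored as reduced AlphaScreen emission. The BAZ2B/b-H3(5-23)K14Ac complex (50 nM each) in PBS pH 7.4, 0.01% Tween-20 meets compound (up to 110 uM) for 30 min at RT before bead addition.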
G9a block – blocks human histone lysine methyltransferase G9a | Potency, µM (top dose mostly 102 µM), hits mostly inhibitors | 350,000 compounds, 8.8% hits | G9a H3K9 monomethylation, AlphaScreen, 2 h | Q96KQ7; further: nearly all actives have a fitted effect of over 75% in size
Target sequence (Q96KQ7 913-1193 limits assumed): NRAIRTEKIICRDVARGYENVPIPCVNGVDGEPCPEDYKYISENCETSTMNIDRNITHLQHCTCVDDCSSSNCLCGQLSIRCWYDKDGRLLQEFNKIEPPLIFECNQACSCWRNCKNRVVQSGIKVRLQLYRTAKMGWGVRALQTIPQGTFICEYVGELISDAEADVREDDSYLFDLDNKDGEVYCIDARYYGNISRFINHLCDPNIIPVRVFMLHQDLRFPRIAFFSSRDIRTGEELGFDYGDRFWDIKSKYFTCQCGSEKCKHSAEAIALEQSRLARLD
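Quantitative HTS format: methyltransferase activity on a biotin-tagged H3K9 peptide is measured by AlphaScreen, using a rabbit anti-monomethyl-H3K9 antibody with streptavidin donor and anti-IgG acceptor beads. Final levels are 20 nM enzyme, 500 nM peptide, 20 uM SAM; 2 h RT.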
Sfp PPTase inh – inhibitors of Bacillus subtilis Sfp phosphopantetheinyl transferase; Potency, µM, actives largely listed as inhibitors; AID 1490; 310,000 compounds, 3.5% hits; Biochemical Sfp PPTase activity, qHTS; Q9F4F7;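 further: the enzyme is Sfp with the accession as filed and its product quenches rhodamine fluorescence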
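Fluorescence-quenching assay: 15 nM Sfp-PPTase preincubated 15 min at room temperature with compound, then 5 uM rhodamine-CoA and 12.5 uM BHQ-2-labelled YbbR peptide added. Fluorescence (ex 525/em 598 nm) read at start and after 30 min; difference gives rate.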
Of the large screens only hits and unclear results are named; the others gave an inactive call; ! = not confirmed by another sample. Rows were chosen to be rich in hits. Some 12% of all compounds tested hit in one or more screens of this group. The call rests on the fitted dose curve; in most records, active means well fitted curve in the direction sought with a large enough effect; inconclusive means small, poorly fitted or top-dose-only effect, or another doubt; inactive means no such curve, though single readings can be large; an effect the other way counts as inactive or inconclusive.

CC/C(=N/NC(=O)c1ccccc1O)c1c(C)[nH]n(-c2ccccc2)c1=O	none (no result: BAZ2B block, G9a block, Sfp PPTase inh)
Cc1ccc(C)n1-n1cnc2scc(-c3cccs3)c2c1=O	BAZ2B block inconclusive
O=C1c2ccccc2C(=O)N1CCC1(O)C(c2ccccc2)=Nc2ccccc21 (stereo not drawn)	none (no result: BAZ2B block, G9a block, Sfp PPTase inh)
Oc1ccc(Br)cc1/C=N/n1c(C2CCCCC2)n[nH]c1=S	JMJD2A Tudor inh inconclusive, BAZ2B block inconclusive, G9a block 50.1µM
COCCn1c(SCC(=O)NC(=O)NC2CCCCC2)nc2ccccc2c1=O	none (no result: BAZ2B block, G9a block, Sfp PPTase inh)
COc1ccc(NC(=S)Nc2ccc(C)c(S(=O)(=O)N3CCCCC3)c2)cc1	none (no result: HP1b binding inh, JMJD2A Tudor inh)
Cn1cnnc1SCC(=O)c1cc2ccccc2oc1=O	JMJD2A Tudor inh 89.1µM, BAZ2B block inconclusive, G9a block inconclusive
COCCCNC(=O)/C=C1\Sc2ccccc2N(Cc2ccccc2F)C1=O	none
COC(=O)c1ccc2c(c1)SC1=C(CCCC1=O)N2	BAZ2B block 40µM, G9a block inconclusive
CC(C)C(=O)Nc1c(-c2cccc(Cl)c2)c(=O)c2ccccc2n1C	none
COc1ccc(-n2c(=O)c(-c3cccs3)nc3cnc(N4CCN(C)CC4)nc32)cc1	none (no result: HP1b binding inh, JMJD2A Tudor inh, BAZ2B block)
CN(C(=O)CSc1nc2c(cnn2-c2ccccc2)c(=O)[nH]1)C1CCS(=O)(=O)C1 (stereo not drawn)	none (no result: HP1b binding inh, JMJD2A Tudor inh, G9a block)
Cc1ccc(-c2n[nH]c(=S)n2/N=C/c2ccc(C)o2)cc1	JMJD2A Tudor inh 25µM, BAZ2B block inconclusive, G9a block 0.89µM, Sfp PPTase inh 71µM
O=C(Nc1ccc(C2=NCCN2)cc1)c1ccc(C(=O)Nc2ccc(C3=NCCN3)cc2)c(Cl)c1	HP1b binding inh inconclusive, JMJD2A Tudor inh 56.2µM, G9a block 25.1µM
Cn1ccnc1SCC(=O)Nc1sccc1C#N	Sfp PPTase inh 79µM
Cc1cccc(NC(=O)CCC(=O)Nc2nnc(C3CCCCC3)s2)c1	none
COc1ccc2c3c1O[C@H]1C[C@H](O)C=C[C@@]31CCN(C)C2	none (no result: HP1b binding inh, JMJD2A Tudor inh, BAZ2B block, G9a block)
N#C/C(=C\c1ccc(O)c(O)c1)C(=O)OCCc1cccs1	none (no result: HP1b binding inh, JMJD2A Tudor inh, BAZ2B block, G9a block)
COc1ccc(N=[N+]([O-])c2ccc(OC)cc2)cc1	HP1b binding inh inconclusive (no result: BAZ2B block, G9a block, Sfp PPTase inh)
Cc1ccc(NCc2n[nH]c(=S)n2-c2cccc(Cl)c2)cc1	JMJD2A Tudor inh inconclusive, G9a block inconclusive
CCOC(=O)c1c(C)[nH]c(C)c1S(=O)(=O)N1CCC(C(=O)N2CCN(c3cc(C)ccc3C)CC2)CC1	JMJD2A Tudor inh inconclusive (no result: Sfp PPTase inh)
Nc1ccccc1S(=O)(=O)Nc1cccc2cccnc12	JMJD2A Tudor inh 56µM (no result: HP1b binding inh, BAZ2B block, G9a block)
CNC(=O)c1nc[nH]c1C(=O)NC	JMJD2A Tudor inh 28.2µM, BAZ2B block inconclusive, G9a block inconclusive
COc1cc2c(CCNC(C)=O)c[nH]c2cc1O	G9a block 20µM! (no result: BAZ2B block, Sfp PPTase inh)
Clc1ccc(OCCOCCN2CCc3ccccc3C2)c(Cl)c1	none
N[C@@H](COP(=O)(O)O)C(=O)O	Sfp PPTase inh 40µM! (no result: HP1b binding inh, JMJD2A Tudor inh, BAZ2B block)
COc1ccc(-n2ncc3c2ncn2nc(COc4ccc(Cl)cc4)nc32)cc1	none (no result: Sfp PPTase inh)
CCN(CC(=O)Nc1c(F)cccc1F)C(=O)c1cccc(S(=O)(=O)N2CCc3ccccc3C2)c1	none (no result: Sfp PPTase inh)
CC(C)CC(=O)Nc1c(C(=O)N2CCN(c3ccccc3)CC2)oc2ccccc12	G9a block 14µM (no result: Sfp PPTase inh)
CCOc1ccc(NC(=O)C2CCCN2C(=O)OCc2ccccc2)cc1 (stereo not drawn)	none
CC(C)Nc1nc(NC(C)C)nc(SCCOC(=O)Nc2ccc(Cl)cc2Cl)n1	none
Cc1ccc(Nc2nc(NCCO)c3ccccc3n2)cc1C	G9a block 79.4µM, Sfp PPTase inh 79.4µM
O=C(Cc1ccccc1)NNc1ccc2ccccc2c1	G9a block inconclusive
COc1ccc(-c2cc(C(F)(F)F)nc(S(=O)(=O)CCCC(=O)Nc3cccc(O)c3)n2)cc1OC	none
Cc1ccc(/C=C/S(=O)(=O)NCC(=O)OCC(=O)Nc2ccc(C(N)=O)cc2)cc1	G9a block 44.7µM (no result: Sfp PPTase inh)
COc1ccccc1NC(=O)c1ccc(NC(=O)COC(=O)C2(C)CC2(Cl)Cl)cc1 (stereo not drawn)	JMJD2A Tudor inh 79µM
CCOc1ccccc1CN1CCNC(=O)C1CC(=O)NC1CCCCC1 (stereo not drawn)	none
O=[N+]([O-])c1cc(Cl)cc(/C=N/n2cnnc2)c1O	none (no result: BAZ2B block)
N#C/C(=C\c1ccc(-c2ccccc2C(=O)O)o1)c1nc2ccccc2[nH]1	JMJD2A Tudor inh 20µM, BAZ2B block 79µM, G9a block 40µM
O=C(COc1ccc(/C=N/NS(=O)(=O)c2ccccc2)cc1)Nc1cccc(Cl)c1	G9a block 50.1µM
Cc1ccc(S(=O)(=O)N2CCN(CC(=O)N/N=C\c3ccc(O)c(O)c3)CC2)cc1	G9a block 39.8µM, Sfp PPTase inh inconclusive
COc1ccc(N2CCN(CC(=O)NC(=O)NCc3ccco3)CC2)cc1	JMJD2A Tudor inh inconclusive, G9a block 31.6µM
CCOc1ccc(NC2CCCCC2NS(=O)(=O)c2ccccc2)cc1 (stereo not drawn)	HP1b binding inh inconclusive, JMJD2A Tudor inh 56µM, BAZ2B block 45µM, G9a block inconclusive
O=C(NN=C1C2CC3CC1CC(Cl)(C3)C2)c1ccccn1	Sfp PPTase inh 7.9µM
Cc1nnc(NC(=O)CSc2ccccn2)s1	none
O=C(OCC(=O)N1CCN(C(=O)c2ccco2)CC1)c1cc(-c2ccccc2)nc2ccccc12	JMJD2A Tudor inh inconclusive, BAZ2B block inconclusive, G9a block inconclusive
